High-throughput results as filed in PubChem BioAssay.
ALR inh: blocks human ALR sulfhydryl oxidase activity; P55789; purified ALR, DTT oxidation, H2O2 HRP-luminol luminescence; inhibition, % (no concentration beside the values); 290,000 tested, 3.8% active; AID 485317;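 active means mean replicate inhibition above about 79%, with every replicate also reaching it, limit read from the data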
CHT inh: human CHT choline transport inhibition. Q9GZV3. CHT-expressing cells, membrane potential dye, choline response; active compounds read low. B-score at 10 µM. 310,000 tested, 0.86% active. AID 488975;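 active means B-score over 3 SD under the library average, and starting fluorescence ratio not unusually high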;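 further: choline stimulus applied at its EC90 after an EC20 pre-addition; B-score computed on integrated fluorescence ratio after choline addition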
AI-2 QS mod: modulates the Vibrio harveyi AI-2 quorum sensing system. Vibrio harveyi JMH597 AI-2 luminescence/OD600 ratio, 9 h; active compounds read low; strain lacks LuxN and CqsS sensors; 0 = neutral-control median. 300,000 tested, 0.4% active. activity change, % at 7.5 µM; in the data active means activity change below about -75%, passing the limit was not always enough;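 further: luminescence divided by OD600 gain over 9 h not by final OD600 alone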
CHT PAM: human CHT allosteric activation | Q9GZV3 | CHT-expressing cells, membrane potential dye, choline EC20; active compounds read high; LV-AA mutant CHT in HEK293 cells | B-score at 10 µM | 310,000 tested, 0.49% active | AID 488977;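 active means initial fluorescence not abnormally high and integrated response B-score, plate-corrected, over 3 SD above library mean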
PREPL inh: inhibits the human prolyl oligopeptidase-like enzyme; inhibition, % at 5.96 µM; Q4J6C6; 320,000 tested, 0.68% active; recombinant PREPL, fluorescence polarization activity-based probe; AID 2751; in the data active means inhibition above about 43%
Target sequence (Q4J6C6 whole entry, looked up): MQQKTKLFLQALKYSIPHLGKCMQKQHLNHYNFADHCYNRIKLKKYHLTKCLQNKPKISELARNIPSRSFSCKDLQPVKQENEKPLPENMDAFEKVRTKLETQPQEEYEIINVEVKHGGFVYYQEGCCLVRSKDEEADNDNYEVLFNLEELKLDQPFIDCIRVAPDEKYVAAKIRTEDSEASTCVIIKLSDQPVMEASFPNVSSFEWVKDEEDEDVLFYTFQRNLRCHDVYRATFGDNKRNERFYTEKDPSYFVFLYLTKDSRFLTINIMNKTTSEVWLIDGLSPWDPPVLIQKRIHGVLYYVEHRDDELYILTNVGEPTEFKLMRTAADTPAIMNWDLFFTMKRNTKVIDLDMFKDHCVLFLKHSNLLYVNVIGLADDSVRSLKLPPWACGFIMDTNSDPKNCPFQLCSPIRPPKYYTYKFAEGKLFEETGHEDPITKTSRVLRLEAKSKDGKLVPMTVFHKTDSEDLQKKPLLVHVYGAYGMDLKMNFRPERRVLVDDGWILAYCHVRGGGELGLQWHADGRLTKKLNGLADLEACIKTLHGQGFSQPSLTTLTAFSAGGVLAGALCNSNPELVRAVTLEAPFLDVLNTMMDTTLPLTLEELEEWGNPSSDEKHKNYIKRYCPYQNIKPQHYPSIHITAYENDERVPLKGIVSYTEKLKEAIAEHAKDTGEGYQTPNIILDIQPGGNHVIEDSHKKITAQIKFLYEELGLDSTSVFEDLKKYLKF
CHT act confirm: human CHT activation, confirmatory screen; activation, % at 10 µM; shares compounds with CHT PAM; 2,500 tested, 91% active; CHT-expressing cells, membrane potential dye fluorescence (FDSS); % of choline EC20–EC90 response window; HEK293 expressing CHT LV-AA mutant; choline added at its EC20;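 active means primary screen active, with duplicate mean activation above negative control mean plus 3 SD, cut at about 11% in these data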
HEK293 MP dye: activity in parental HEK293 cells lacking CHT. shares compounds with CHT PAM. ratio readout change at 10 µM, hits read low. membrane potential dye fluorescence (FDSS); measured after EC20 choline addition. 2,500 tested, 62% active;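 active means duplicate-averaged ratio beyond 3 SD from buffer wells, up or down, though filed actives are nearly all decreases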
Numbers stand for hits; - = inactive; ? = inconclusive; . = no result given. In the library only some 5% were active in any assay of this set; here they are far more common.

SMILES	ALR inh	CHT inh	AI-2 QS mod	CHT PAM	PREPL inh	CHT act confirm	HEK293 MP dye
COc1ccc(O)c(/C=N/N2CCOCC2)c1	-	-	-	-	-	.	.
O=C(Nc1ccc(S(=O)(=O)N2CCOCC2)cc1)C1COc2ccccc2O1 (stereo unspecified)	-	-	-	-	-	.	.
Clc1ccc(-n2cccc2CN2CCc3c([nH]c4ccccc34)C2c2ccccn2)nc1 (stereo unspecified)	-	-	-	7	-	40	-
CCOC(=O)c1ccc(NC(=O)Nc2cc(C)cc(C)n2)cc1	-	-	-	-	-	.	.
Cc1[nH]c2ccc3ncccc3c2c1C	-	-	-	6.8	-	30	-65
Cc1ccc(CNc2ncc(-c3ccc4c(c3)OCO4)n2C)cc1	-	-	-	6.6	-	25	-31
Cc1nnc2c(N3CCN(CCO)CC3)nc3ccccc3n12	-	-	-	-	-	52	-50
C[C@H](CO)N1C[C@H](C)[C@@H](CN(C)S(C)(=O)=O)Oc2c(NC(=O)Cc3ccccc3)cccc2C1=O	-	.	.	.	-	.	.
C[C@H](NC(=O)N1CCn2c1nc1ccccc12)C(=O)NCc1ccc2c(c1)OCO2	-	-	-	-	-	.	.
Cc1nn2cnc3sc4c(c3c2nc1=O)CCCC4	-	-	-	6.6	-	40	-46
CC(C)(C)n1nnnc1C(c1cccnc1)N1CCN(c2cccc(C(F)(F)F)c2)CC1 (stereo unspecified)	-	-	-	7.8	-	21	-
Cc1ccc(SCC(=O)Nc2ccc(N3CCOCC3)cc2)cc1	-	-	-	-	-	.	.
Cc1ccc(NC(=O)CS(=O)CC(=O)NCCCN(C)c2ccccc2)cc1 (stereo unspecified)	?	-	-	-	-	.	.
CCOC(=O)c1sc2nccc(N(C)C)c2c1N=CN(C)C	.	-	-	7.2	-	60	-52
CC1CCCCC1NC(=O)CN1CCN(Cc2ccccc2Cl)C1=O (stereo unspecified)	-	-	-	-	-	.	.
COc1ccc(C(=O)NCCc2c[nH]c3ccccc23)cc1[N+](=O)[O-]	-	-	-	-	-	.	.
CC1(C)Cc2c(c(N3CCOCC3)nc3sc(C(=O)N4CCCCC4)c(N)c23)CO1	.	-	-	-	-	.	.
CCN1CCN(c2c(Cl)cccc2NC(=O)c2ccc([N+](=O)[O-])cc2)CC1	-	-	-	12	-	53	-67
CCCCCCCN1C(N(C)C)=NC[C@@H]1Cc1ccccc1	.	-	.	6.8	-	25	-
CCN(CC)CCN(Cc1cc2cc3c(cc2[nH]c1=O)OCCO3)C(=S)NC	-	-	-	-	-	.	.
COc1ccccc1CN(Cc1cc2c(C)ccc(C)c2[nH]c1=O)Cc1nnnn1Cc1ccco1	-	-	-	6.4	-	17	-
COc1ccccc1NC(=O)C(C)OC(=O)CCNS(=O)(=O)c1cccc(C(F)(F)F)c1 (stereo unspecified)	.	.	.	.	-	.	.
CC(=O)Nc1ccc(/C=N/Nc2nc3ccccc3s2)cc1	.	.	-	.	.	.	.
CN1C(=O)CS/C1=N\NC(=O)COc1cccc2cccnc12	-	-	-	6.6	-	48	-56
Cc1cc(NCCCO)n2c(nc3ccccc32)c1C#N	-	-	-	-	-	.	.
SMILES	ALR inh	CHT inh	AI-2 QS mod	CHT PAM	PREPL inh	CHT act confirm	HEK293 MP dye
Cn1c(Cc2ccccc2)[n+](C)c2ccccc21	-	-	-	-	-	49	-41
COc1ccc(C[C@H]2CN3C(=NC[C@@H]3Cc3ccccc3)N2CCNC(=O)CCC2CCCCC2)cc1	-	-	-	9.6	-	20	-
C/C(=N\Nc1ccc(Cl)c(C(=O)O)c1)c1ccc(N2CCOCC2)cc1	.	-	-	-	-	.	.
O=C(c1ccc(S(=O)(=O)c2cccc(Cl)c2)c([N+](=O)[O-])c1)N1CCN(c2ccccn2)CC1	-	-	-	8.5	-	-	-
Cc1ccc(C(C(=O)NC2CCCCC2)N(Cc2ccco2)C(=O)Cc2c[nH]c3ccccc23)o1 (stereo unspecified)	-	-	-	6.4	-	26	-
CC(OC(=O)Cn1[nH]c(=O)c2ccccc2c1=O)C(=O)Nc1ccccc1[N+](=O)[O-] (stereo unspecified)	-	-	-	-	-	.	.
Cc1cc(N2CCN(Cc3nc(-c4ccc(F)cc4)oc3C)CC2)cc(C)n1	-	-	-	6.8	-	43	-47
Cc1cc(C)c2c(c1)/C(=N\N=c1\sc3ccccc3n1C)C(=O)N2	.	-	-	-	-	23	-
CCN(CC)CCNC(=O)c1ccc2c(c1NCCO)C(=O)c1ccccc1C2=O	-	-	-	-	-	.	.
Cc1cccc2nc(CSC(=N)N)c(Br)n12	-	-	-	-	-	28	-38
COc1ccc(-c2cc(C(=O)NNC(=O)c3csc(N4CCOCC4)n3)c3ccccc3n2)cc1OC	-	-	-	7.3	-	11	-
Cc1cc(O)c(C=Nc2ccc(N3CCOCC3)cc2)c(C)c1Cl	-	-	-	-	-	.	.
CC[C@H]1CN2CCc3cc(OC)c(OC)cc3C2C[C@@H]1C[C@H]1NCCc2cc(OC)c(OC)cc21 (stereo partly specified)	.	-	.	14	-	41	-43
COc1c(OC(C)=O)ccc(/C=N\NC(=O)c2ccc(Br)cc2)c1[N+](=O)[O-]	-	-	-	-	-	.	.
CCn1c(CCCCc2n[nH]c(=S)n2CC)n[nH]c1=S	-	-	-	-	-	.	.
c1ccc2sc(N3CCOCC3)nc2c1	-	-	-	-	-	.	.
COc1ccc(-c2noc(CN3CCCCC3c3nccn3C)n2)cc1 (stereo unspecified)	-	-	-	11	-	49	-
COC(=O)/C(=N/Nc1ccc(C)cc1)N1CCCc2ccccc21	99	-	-	8.1	-	-	-
CC1CCCC(NC(=O)CCNC(=O)c2ccc(Cl)cc2)C1C (stereo unspecified)	-	-	-	-	-	.	.
COc1ccccc1S(=O)(=O)Cc1ccc(C(=O)NCCCN2CCN(c3ccc(F)cc3)CC2)o1	-	-	-	-	-	.	.
CC(=O)c1c(C)[nH]c(C(=O)CN2CCN(S(=O)(=O)c3ccccc3)CC2)c1C	-	.	.	.	-	.	.
COc1ccc(N2CCN(C(=O)COC(=O)c3ccccc3OCc3ccc(F)cc3)CC2)cc1	-	-	-	6.8	-	20	-
CCN(CC)C(=O)c1cc(-c2ccc3c(c2)OCO3)on1	-	-	-	-	-	.	.
COC(=O)CCCC1=CC2=C(c3ccccc3)C(=O)C(C)(OC(=O)C3CCCC3)C(=O)C2=CN1C1CCCC1 (stereo unspecified)	-	-	-	11	-	36	-
C/C(=N\NC(=O)c1nnn(-c2nonc2N)c1CN1CCC(C)CC1)c1cccc(Br)c1	-	-	-	-	-	16	-
Cc1cccc(CN2CCC(CNC(=O)CSc3cc(=O)n(C)c4cc(Cl)ccc34)CC2)c1	-	-	-	6.4	-	21	-
CN(c1ccccc1)S(=O)(=O)c1cccc(NS(=O)(=O)c2ccc(/C=C/C(=O)O)cc2)c1	-	-	-	-	-	.	.
O=C(COC(=O)c1ccccc1Nc1cccc(C(F)(F)F)c1)NCc1ccco1	-	-	-	-	-	.	.
